# According to PubChem BioAssay AID463173 (ICCB-Longwood Screening Facility, Harvard Medical School, 2010):
# Screen size: about 52,000 compounds; about 4,300 (8.3%) were called active. The entries come from a sample that favours actives as a whole. Values without a mark were called inactive. No stated cut-off is given here; in the data, active means survival mostly below about 52% (no sharp cut-off); inactive means mostly above about 56%.
# Tested on: DeltatarO mutant
# Test: growth inhibition of S. aureus wild type versus tarO mutant, primary screen, teichoic acid synthesis inhibitors, RN4220, OD600 (AID 463173)
# Settings: OD600, 18 h, active compounds read low, screened at 18.75 µg/mL (by protocol)
row,Compound,survival
1,CCn1c2ccccc2c2cc(CN3CCN(Cc4cccc(Cl)c4)CC3)ccc21,-1% (active)
2,CCCSCCCNC(=O)c1ccc2c(c1)sc1nc(-c3ccc(OCC)cc3)cn12,55%
3,Cn1c(=O)c2c(c3ccccc31)OC(=O)CC2c1ccc(C(F)(F)F)cc1 (centres undefined),61%
4,CCCn1c(=O)sc2cc(NC(=O)c3ccccc3OCC)ccc21,93%
5,CCc1ccc(NC(=O)CN2CCSc3ccc(S(=O)(=O)N4CCCC4)cc32)cc1,-4% (active)
6,COc1ccc(-n2nc(C(=O)Nc3ccc(C(C)=O)cc3)nc2-c2ccccc2)cc1,49% (active)
7,COc1ccc(OCCn2c(C)nc3cc(C)c(C)cc32)cc1,57%
8,COc1ccc2oc(=O)c(C(=O)NCc3ccco3)cc2c1,100%
9,CC(C)NC(=O)c1cc2c(Cl)nc3ccccc3c2s1,56%
10,O=S(=O)(Nc1ccc(F)cc1F)c1ccc(-n2cccn2)cc1,70%
11,COC(=O)c1ccc(C2c3c(-c4ccccc4O)n[nH]c3C(=O)N2Cc2ccncc2)cc1 (centres undefined),90%
12,Cc1ccc(Cl)cc1NC(=O)c1sc2nc(C)c(C)c(C)c2c1N,75%
13,O=C(NCc1ccc(F)cc1)C1CCCCN1S(=O)(=O)c1ccc(F)cc1 (centres undefined),32% (active)
14,CCCCNC(=O)c1cc2n(n1)CCCN(Cc1ccc(C)cc1)C2=O,32% (active)
15,Cc1cccc(C)c1NC(=O)CCS(=O)(=O)c1cccc2nonc12,74%
16,CC(C)(C)c1ccc(C(=O)N2CCC(c3noc(-c4ccc(S(=O)(=O)N5CCCC5)cc4)n3)CC2)cc1,89%
17,O=C(Cc1ccc(Cl)cc1)Nc1ccc2oc(-c3ccccc3F)nc2c1,118%
18,CCOc1ccc(Br)cc1CNCCSc1nnnn1-c1ccccc1,23% (active)
19,CCc1cccc(NC(=O)CN2c3ccccc3S(=O)(=O)c3ccccc32)c1,72%
20,Cc1cc2c(cc1S(=O)(=O)CCC(=O)N1CCC(C)CC1)OCC(=O)N2,102%
21,Cn1c(=O)[nH]c(=O)c2c1nc(N1CCOCC1)n2Cc1ccccc1,167%
22,Cc1ccc(C)c(NC(=O)CN2C(=O)C3(SCC(=O)N3c3ccc(C)c(C)c3)c3ccccc32)c1 (centres undefined),80%
23,O=C(Nc1nnc(S(=O)(=O)N2CCCc3ccccc32)s1)c1ccccc1Br,17% (active)
24,CCOc1cc(CNC(=O)C2CCN(c3nc4ccccc4[nH]3)CC2)cc(OCC)c1OCC,20% (active)

row,Compound,survival
1,COc1cccc2c1Oc1ncccc1N(C(=O)CCC(=O)NCc1ccc(C)cc1)C2,81%
2,Cc1nnc(N2CCCC(C(=O)NCCc3ccccc3)C2)c2nn(-c3ccccc3)c(C)c12 (centres undefined),94%
3,Clc1cccc(CNc2ncnc3c2nc2n3CCCC2)c1,88%
4,COc1ccc(N(Cc2cccs2)C(=O)COc2ccc(C(C)C)cc2)cc1,80%
5,CCOc1ccc(C(=O)NCC(c2ccc3c(c2)OCO3)N2CCN(c3ccc(F)cc3)CC2)cc1 (centres undefined),87%
6,CC1=C(C(=O)Nc2ccccc2C)C(c2ccccn2)n2ncnc2N1 (centres undefined),94%
7,COc1ccc2cc(C(=O)NCc3ccc4c(c3)CCN4C(=O)c3ccc(C)cc3)[nH]c2c1,75%
8,Cc1cc2oc(C(=O)Nc3c(C)n(C)n(-c4ccccc4)c3=O)cc(=O)c2cc1C,78%
9,COc1ccccc1CNC(=O)NCc1noc2ccc(C)cc12,56%
10,CCN(Cc1ccccc1)C(=O)Cn1c(=O)cc(C)c2c(C)nn(-c3cccc(F)c3)c21,72%
11,CCc1ccccc1N(C)C(=O)c1cc2c(=O)oc3ccccc3c2s1,42%
12,CCSc1ncc(Cl)c(C(=O)Nc2nc3ccc(Cl)cc3s2)n1,100%
13,CCOC(=O)COc1ccc([N+](=O)[O-])cc1-c1ccnc2cc(-c3ccc(C)cc3)nn12,76%
14,Cc1cc(C)c2sc(N(Cc3cccnc3)C(=O)CCS(=O)(=O)c3ccccc3)nc2c1,89%
15,CCOc1ccc(C(=O)NCCc2sc(-c3ccc(C)cc3)nc2C)cc1,-1% (active)
16,Cc1ccc(NS(=O)(=O)c2ccc3nc(-c4ccccc4)[nH]c3c2)c(Cl)c1,76%
17,CCOC(=O)c1ccccc1NC(=O)n1ncc2cc(Cl)ccc21,85%
18,Cc1c(C#N)c2ccccc2n1CC(=O)NC1CCCCCC1,72%
19,COc1cccc(C(=O)Nc2ccc(C(=O)OCc3cc(=O)n4cc(C)sc4n3)cc2)c1,66%
20,Cc1ccc(C(=O)Nc2ccc(Br)cc2)cc1S(=O)(=O)NCc1ccccc1,83%
21,COc1ccc(C(NC(C)=O)c2ccc(OC)cc2)cc1,77%
22,Cc1ccc(-c2nc3ncccc3o2)cc1NC(=O)c1ccccc1Br,53%
23,O=S(=O)(c1ccc(Br)cc1)c1nc(-c2cccs2)oc1SCc1ccccc1F,66%
24,COc1cccc(C2=CC(c3ccccc3F)n3ncc(C(=O)Nc4ccc(F)cc4)c3N2)c1 (centres undefined),72%

row,Compound,survival
1,CCc1cc(=O)[nH]c(SCc2nc(-c3ccccc3)no2)n1,95%
2,N=C(N=Nc1c(O)n(Cc2ccccc2)c2ccccc12)SCC(=O)Nc1ccccc1,23% (active)
3,COc1ccc(CN2CCc3c(c(=O)n4ncc(C(=O)N5CCN(c6ccccc6OC)CC5)c4n3C)C2)cc1,89%
4,COc1cc2c(-c3ccccc3C)nc3c(c(C)nn3-c3ccccc3)c2cc1OC,35% (active)
5,O=C(Cn1ncc2c(Cl)cccc21)NCc1cccc(Cl)c1,110%
6,COc1ccc(-c2cc(C(F)(F)F)n3nc(C(=O)Nc4cccc(Cl)c4C)cc3n2)cc1,70%
7,O=C(COc1ccc(F)cc1)Nc1nnc(S(=O)(=O)N2CCCC2)s1,39% (active)
8,CCOC(=O)c1cc2c(=O)n3ccccc3nc2n(CC2CCCO2)c1=NC(=O)c1ccccc1C (centres undefined),43% (active)
9,Cc1ccc(/C=C2\SC(=O)NC2=S)o1,33% (active)
10,Cc1ccccc1NC(=O)CN1CCCC1,70%
11,CCc1ccc(-c2nc3cc(NC(=O)c4ccc(F)cc4)ccc3o2)cc1,83%
12,COc1cc(OC)c(NC(=O)CCNS(=O)(=O)c2ccc3c(c2)oc(=O)n3C)cc1Cl,83%
13,O=C(O)CCN1C(=O)CSC1=O,72%
14,Cc1cccc(NC(=O)CN2C(=O)CSc3ccc(S(=O)(=O)N4CCCC4)cc32)c1C,92%
15,CCc1nc2cccnc2n1-c1ccc(CC(=O)Nc2ccc(C)cc2)cc1,78%
16,COc1ccc(NC(=O)C2Cc3ccccc3N2C(=O)c2ccccc2)c(OC)c1 (centres undefined),80%
17,Cc1nc(-c2ccc(F)cc2)sc1CCNC(=O)c1ccc(OC(C)C)cc1,67%
18,CN(C)c1ccc(-c2nc(-c3ccncc3)no2)cc1[N+](=O)[O-],81%
19,CCCCSc1ncnc2c1c(-c1ccccc1)cn2-c1cccc(F)c1,78%
20,CC(=O)c1cccc(NC(=O)Cn2ccn3nc(-c4ccccc4)cc3c2=O)c1,83%
21,CCOc1ccc(-c2cc(NC(=O)c3cccc(Cl)c3)c(C(=O)OC)s2)cc1,77%
22,CC(C)c1ccc(NS(=O)(=O)c2ccc3[nH]cc(C(=O)NC4CCCCC4)c(=O)c3c2)cc1,14% (active)
23,CCc1ccc(CNC(=O)c2cc3cc(S(=O)(=O)N4CCCCC4)ccc3n2C)cc1,60%
24,CC(CNC(=O)Cn1ccc2cc(S(=O)(=O)N3CCCCCC3)ccc21)c1ccccc1 (centres undefined),109%

row,Compound,survival
1,Cc1ccc2oc(-c3ccc(C)c(NC(=O)c4ccc(-c5ccccc5[N+](=O)[O-])o4)c3)nc2c1,68%
2,COc1cccc(-c2cc(C(F)(F)F)nc(-n3nc(C)c(Br)c3C)n2)c1,41% (active)
3,COc1ccc(C(=O)NNc2ncnc3c2cnn3-c2ccc(C)c(Cl)c2)cc1,69%
4,CCC1CN(C(=O)Nc2cc(Cl)c(OC)cc2OC)c2ccccc2O1 (centres undefined),61%
5,Cc1ccc(NC(=O)CCCn2c(=O)c3cccn3c3ccccc32)cc1Cl,68%
6,Clc1cc2c(cc1C=Nc1ccc(N3CCOCC3)cc1)OCO2,83%
7,COC(=O)c1c(-c2ccc(Cl)cc2)noc1N1CCN(c2ccc(C(C)=O)cc2)CC1,81%
8,Cc1ccc(C)c(NC(=O)C2CCN(c3nn4c(=O)cc(C)nc4s3)CC2)c1,106%
9,CCCCN(CC)C(=O)Cn1c(=O)n(-c2ccc(OCC)cc2)c(=O)c2c3c(sc21)CCC3,78%
10,Cc1oc2ccc(O)c(CN3CCN(Cc4ccccc4)CC3)c2c1C(=O)Nc1ccccc1,68%
11,CCC(c1nnnn1Cc1ccccc1)N1CCN(c2cccc(Cl)c2)CC1 (centres undefined),89%
12,Cc1nn2c(=O)cc(COc3ccc(/C=C(\C#N)C(=O)Nc4ccccc4)cc3Cl)nc2s1,49% (active)
13,O=C(CCNS(=O)(=O)c1ccc(Br)s1)Nc1ccc(Br)cc1,40% (active)
14,O=C(NCC1CCCO1)C1CCCN1C(=O)Nc1ccc(Cl)cc1 (centres undefined),84%
15,Cc1ccc(C)c(CN2C(=O)c3ccccc3S(=O)(=O)c3ccc(C(=O)NCCc4ccc(Cl)cc4)cc32)c1,111%
16,O=C(CSc1nc2c(c(=O)[nH]1)CN(Cc1ccc3c(c1)OCO3)CC2)Nc1cccc(Cl)c1,76%
17,O=C(c1ccc2c(c1)OCCO2)N(Cc1cccnc1)c1nc2c(F)cc(F)cc2s1,88%
18,COc1cccc(/C=N/c2nc3ccccc3n2C)c1O,122%
19,CONc1nc(NC(C)(C)C)nc(OCC#N)n1,97%
20,Cc1c(Cl)cccc1NC(=O)c1ccc2c(c1)nnn2C1CCCC1,108%
21,CCCSc1ncc(Cl)c(C(=O)Nc2sc(C(C)=O)c(C)c2C(=O)OCC)n1,51%
22,CCOc1ccc(NS(=O)(=O)c2ccc3[nH]cc(C(=O)N4CCCC4)c(=O)c3c2)cc1,85%
